PubChem BioAssay (EPA / NIEHS)
Inconclusive results are not listed. Active and inactive are the calls of the source. How the source made its calls, unless noted: active means hit-call score of the fitted dose curve at least 0.9, where 1 is the maximum; inactive means score below 0.9.

Tests used:
[1] = CCTE_Deisenroth_5AR_NBTE_donor: CCTE's 5alpha-reductase NanoBRET Target Engagement Assay […], Deisenroth Lab (AID 2284319); conditions: actives raise or lower the signal
Summary of the method: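 Donor NanoLuc luminescence at 460-20 nm is the read-out, serving artifact detection. Transiently expressed SRD5A2-NanoLuc in HEK293T; 5 h total chemical exposure, testosterone tracer added for the final 2 h; fitting bidirectional relative to DMSO baseline.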

[2] = molecular target: Estrogen receptor (Homo sapiens) (UniProt P03372); assay: OT_ER_ERaERa_1440: Odyssey Thera (OT) 24-hour HEK293T Protein-Complementation Assay for Estrogen Receptor-alpha/-alpha Homodimer (AID 2283349; active means hit-call score of the fitted dose curve at least 0.9, where 1 is the maximum;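 further: hits raise fluorescence above DMSO for agonists and antagonists alike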)
Estrogen receptor (Homo sapiens), sequence (P03372 whole entry, looked up, the tested form may be a part): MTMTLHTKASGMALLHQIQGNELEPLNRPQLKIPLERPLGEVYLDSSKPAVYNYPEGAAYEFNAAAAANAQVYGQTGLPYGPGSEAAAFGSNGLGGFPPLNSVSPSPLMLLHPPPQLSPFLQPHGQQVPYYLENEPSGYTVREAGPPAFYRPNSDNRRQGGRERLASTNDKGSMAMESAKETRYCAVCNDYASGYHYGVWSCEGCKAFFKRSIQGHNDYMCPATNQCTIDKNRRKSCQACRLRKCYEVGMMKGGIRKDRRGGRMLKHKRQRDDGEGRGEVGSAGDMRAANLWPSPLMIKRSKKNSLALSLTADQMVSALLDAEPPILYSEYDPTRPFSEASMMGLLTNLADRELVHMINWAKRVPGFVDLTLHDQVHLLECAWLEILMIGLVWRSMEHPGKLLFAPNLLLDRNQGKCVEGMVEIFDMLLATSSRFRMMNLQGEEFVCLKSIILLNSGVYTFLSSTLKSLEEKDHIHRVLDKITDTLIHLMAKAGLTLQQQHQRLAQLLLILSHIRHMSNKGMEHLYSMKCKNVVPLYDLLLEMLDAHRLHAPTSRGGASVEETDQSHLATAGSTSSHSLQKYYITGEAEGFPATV
Summary of the method: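 Cells (HEK293T) carrying the fragment-tagged ERα LBD (aa 310-547) pair are treated with chemical for 24 hours. Nuclear and/or cytoplasmic fluorescence is then quantified on a laser scanning cytometer. Activity is scored as signal gain against DMSO.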

[3] = molecular target: Estrogen receptor (Homo sapiens) (UniProt P03372); assay: OT_ER_ERaERa_0480: Odyssey Thera (OT) 8-hour HEK293T Protein-Complementation Assay for Estrogen Receptor-alpha/-alpha Homodimer (AID 2283351; active means hit-call score of the fitted dose curve at least 0.9, where 1 is the maximum;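 further: rise in fluorescence from reassembled reporter fragments on ERα LBD homodimer in nucleus or whole cell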)
Summary of the method: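 Measures ERα LBD (aa 310-547) homodimer complementation in stably transfected HEK293T at 8 h post-dose, with fluorescence intensity quantified on a laser scanning cytometer relative to DMSO controls.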

[4] = molecular target: Estrogen receptor (Homo sapiens) + Estrogen receptor beta (Homo sapiens) (UniProt P03372+Q92731); assay: OT_ER_ERaERb_1440: Odyssey Thera (OT) 24-hour HEK293T Protein-Complementation Assay for Estrogen Receptor-alpha/-beta Homodimer (AID 2283356; active means hit-call score of the fitted dose curve at least 0.9, where 1 is the maximum;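 further: heteromer of ER alpha and ER beta binding domains; hits raise reporter fluorescence and both agonists and antagonists give an increase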)
Estrogen receptor (Homo sapiens) + Estrogen receptor beta (Homo sapiens), sequence (P03372 whole entry, looked up, the tested form may be a part): as above
Estrogen receptor (Homo sapiens) + Estrogen receptor beta (Homo sapiens), sequence (Q92731 whole entry, looked up, the tested form may be a part): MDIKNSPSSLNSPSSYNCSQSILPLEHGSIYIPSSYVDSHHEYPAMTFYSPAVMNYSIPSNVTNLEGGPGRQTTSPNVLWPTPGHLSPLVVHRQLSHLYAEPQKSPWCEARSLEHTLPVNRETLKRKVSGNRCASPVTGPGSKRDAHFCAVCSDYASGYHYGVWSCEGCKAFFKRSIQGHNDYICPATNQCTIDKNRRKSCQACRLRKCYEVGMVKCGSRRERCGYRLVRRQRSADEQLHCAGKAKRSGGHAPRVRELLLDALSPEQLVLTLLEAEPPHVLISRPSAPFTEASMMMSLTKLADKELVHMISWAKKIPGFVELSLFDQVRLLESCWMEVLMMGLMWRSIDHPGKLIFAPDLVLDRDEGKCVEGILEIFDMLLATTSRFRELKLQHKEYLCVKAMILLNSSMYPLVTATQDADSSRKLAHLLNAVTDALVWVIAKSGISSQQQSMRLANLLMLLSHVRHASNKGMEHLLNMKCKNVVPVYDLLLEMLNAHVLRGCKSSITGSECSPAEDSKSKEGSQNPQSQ
Summary of the method: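 Fragment complementation between ER alpha (310-547) and ER beta (263-489) ligand-binding domains in HEK293T cells; signal read 24 h post-dosing by laser scanning cytometer. Gain of fluorescence relative to DMSO fitted.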

[5] = molecular target: Estrogen receptor (Homo sapiens) (UniProt P03372); assay: OT_ERa_GFPERaERE_0480: Odyssey Thera (OT) 8-hour HeLa Transcription Induction Assay for Estrogen Receptor (AID 2283381)
Summary of the method: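 An 8 h HeLa transcription-induction format with a GFP reporter under ERE control, read by fluorescence microscopy; single endpoint fitted positively with DMSO as baseline.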

[6] = molecular target: Estrogen receptor (Homo sapiens) (UniProt P03372); assay: OT_ERa_GFPERaERE_0120: Odyssey Thera (OT) 2-hour HeLa Transcription Induction Assay for Estrogen Receptor (AID 2283382; active means hit-call score of the fitted dose curve at least 0.9, where 1 is the maximum)
Summary of the method: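 Two-hour compound treatment of HeLa cells preceded microscopy imaging of an inducible fluorescent reporter. Image-based quantification gave one endpoint, analysed for signal increase relative to DMSO controls.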

[7] = CCTE_Shafer_MEA_dev_firing_rate_mean: CCTE's Neural Network Formation Assay for Mean Firing Rate, Shafer Lab (AID 2284031);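 on AC50: curve fitted for loss of firing so AC50 reflects decreased mean firing rate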
Summary of the method: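 Extracellular spike frequency, AUC over DIV 5–12 recordings, in rat cortical neuron MEA cultures dosed from plating; loss direction vs DMSO.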

[8] = CCTE_Shafer_MEA_dev_active_electrodes_number: CCTE's Neural Network Formation Assay for Number of Active Electrodes, Shafer Lab (AID 2284040; active means hit-call score of the fitted dose curve at least 0.9, where 1 is the maximum;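 on AC50: potency for loss of active electrodes versus DMSO so lower counts are hits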)
Summary of the method: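 Developing rat cortical networks on MEAs, exposed DIV 0–12. Value is the AUC of active-electrode counts (≥5 spikes/min) from days 5, 7, 9, 12, relative to DMSO.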

[9] = CCTE_Shafer_MEA_dev_burst_rate: CCTE's Neural Network Formation Assay for Burst Rate, Shafer Lab (AID 2284042);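 on AC50: potency for loss of burst rate below DMSO control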
Summary of the method: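 Rat primary cortical cultures on PEI/laminin MEA; compound from plating, re-dosed at DIV 5, 9 media change. Single-electrode bursts/recording length, well mean of active electrodes; AUC over DIV 5–12 recordings; loss-of-signal vs DMSO.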

[10] = CCTE_Shafer_MEA_dev_burst_duration_mean: CCTE's Neural Network Formation Assay for Mean Burst Duration, Shafer Lab (AID 2284045);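 on AC50: curve fitted for loss meaning shorter burst duration than DMSO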
Summary of the method: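 Rat cortical cultures, 1.5 x 10^5 cells/well with laminin drop; continuous dosing days 0–12, media plus treatment refreshed DIV 5, 9. AxIS adaptive spike detection; mean single-electrode burst duration, AUC over four recordings, negative direction vs DMSO.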

[11] = CCTE_Shafer_MEA_dev_inter_network_spike_interval_mean: CCTE's Neural Network Formation Assay for Mean Inter-network Spike Interval, Shafer Lab (AID 2284047)
Summary of the method: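 Primary rat cortical neurons on PEI-coated 48-well MEAs (16 electrodes/well) were exposed from plating day 0 to DIV 12, with dosing renewed at DIV 5 and 9. Recordings at DIV 5, 7, 9, 12 were collapsed by trapezoidal AUC, loss-of-signal fit vs DMSO.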

[12] = CCTE_Shafer_MEA_dev_network_spike_number: CCTE's Neural Network Formation Assay for Number of Network Spikes, Shafer Lab (AID 2284048);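 further: synchronized bursts across electrodes counted on days 5 7 9 12 and integrated as AUC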;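 on AC50: fit as a loss of signal meaning fewer network spikes than DMSO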
Summary of the method: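 Rat cortical primary cultures on 48-well MEA (16 electrodes/well); continuous exposure DIV 0–12, full medium and treatment exchange DIV 5, 9. Readout: network spike count, AxIS adaptive detection, recordings DIV 5/7/9/12 collapsed to AUC; loss-of-signal fit, DMSO baseline.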

[13] = CCTE_Shafer_MEA_dev_network_spike_peak: CCTE's Neural Network Formation Assay for Mean Number of Electrodes in Network Spike, Shafer Lab (AID 2284049);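 on AC50: fitted for loss of signal meaning fewer electrodes in network spikes than DMSO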
Summary of the method: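 Network-spike peak electrode count from recordings on days 5, 7, 9 and 12 was combined as trapezoidal area under the curve. Rat cortical cultures were treated continuously from plating, with compound renewed at each feed (DIV 5, 9); fits versus DMSO.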

[14] = CCTE_Shafer_MEA_dev_spike_duration_mean: CCTE's Neural Network Formation Assay for Mean Spike Duration, Shafer Lab (AID 2284051);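 further: mean network spike duration pooled as area under curve over DIV 5 to 12 recordings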;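 on AC50: potency for a decrease in mean network spike duration versus DMSO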
Summary of the method: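 Rat cortical primary cultures, 48-well MEA (16 electrodes/well); compound from plating, renewed DIV 5, 9. Network spike duration (AxIS adaptive detector) recorded DIV 5/7/9/12, combined as trapezoidal AUC; loss direction vs DMSO.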

[15] = CCTE_Shafer_MEA_dev_network_spike_duration_std: CCTE's Neural Network Formation Assay for Standard Deviation of Network Spike Duration, Shafer Lab (AID 2284052);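 further: area under curve of spike duration SD across recording days 5 to 12; hits are decreases in network spike duration SD versus DMSO vehicle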
Summary of the method: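 Rat cortical cultures, 1.5 x 10^5 cells/well, exposed continuously from plating to DIV 12 with media/compound renewal at DIV 5, 9. Spontaneous activity recorded DIV 5/7/9/12, AxIS adaptive spike detector; AUC across days; negative direction vs DMSO.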

[16] = CCTE_Shafer_MEA_dev_per_network_spike_spike_number_mean: CCTE's Neural Network Formation Assay for Mean Number of Spikes in a Network Spike, Shafer Lab (AID 2284053);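 on AC50: fitted as decrease in spikes per network spike relative to DMSO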
Summary of the method: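 Rat cortical primary cultures on 48-well MEA; compound from day 0, re-dosed with full media change DIV 5, 9. Recorded DIV 5, 7, 9, 12; spikes in 0.05 s window at network-spike peak ÷ total network spikes; AUC; loss vs DMSO.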

[17] = CCTE_Shafer_MEA_dev_per_network_spike_spike_percent: CCTE's Neural Network Formation Assay for Percent of Spikes in a Network Spike, Shafer Lab (AID 2284054)
Summary of the method: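 Read-out: percent of spikes falling in a 0.05 s window at network-spike peak, from spontaneous MEA recordings on days 5, 7, 9 and 12; trapezoidal AUC; loss of signal versus DMSO. Rat cortical cultures, compound present throughout.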

[18] = CCTE_Shafer_MEA_dev_mutual_information_norm: CCTE's Neural Network Formation Assay for Mutual Information Normalization, Shafer Lab (AID 2284091);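 on AC50: mutual information between electrodes summarised as area under curve across four recording days; potency is for a decrease in mutual information relative to DMSO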
Summary of the method: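 Neurons from rat cortex were seeded at 1.5 x 10^5 cells/well onto PEI-coated MEAs in a laminin drop, then exposed to compound from day 0 for twelve days. Network recordings on four days gave mutual information, summarised by AUC relative to DMSO.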

[19] = CCTE_Shafer_MEA_dev_correlation_coefficient_mean: CCTE's Neural Network Formation Assay for Mean Correlation Coefficient, Shafer Lab (AID 2284093);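 on AC50: well mean pairwise spike train correlation integrated as AUC over recording days 5 to 12; potency fitted for loss of correlation relative to DMSO vehicle wells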
Summary of the method: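 Rat cortical cultures, 1.5 x 10^5 cells/well, dosed from day 0 for 12 days. Spontaneous spikes recorded DIV 5/7/9/12; electrode-pair correlation coefficients averaged, AUC taken. Fit in loss direction vs DMSO.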

[20] = TAMU_PeakParms_SingleDonor1434_Chronotropy: Texas A&M University (TAMU) 1.5-hr Human Induced Pluripotent Stem Cell (iPSC)-derived Cardiomyocytes Calcium (Ca+2) Flux Assay for Cardiotoxicity: Chronotropy (changes in peak frequency) (AID 2284217); conditions: actives raise or lower the signal
Summary of the method: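 iPSC-CMs, donor 1434; 4 conc (0.2–100 uM), 0.5% v/v DMSO, 90 min, 37C/5% CO2; Ca2+ flux fluorescence → peak.freq.avg; peak.freq.avg = 0 dropped; bidirectional fit vs DMSO; EC05 POD.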

Measured: AC50

Oc1cc(Cl)ccc1Cl
inactive: [1]

c1ccc(P(c2ccccc2)c2ccccc2)cc1
inactive: [2]
active: [3] 60.6 µM | [4] 64.4 µM | [5] 84.1 µM | [6] 17 µM

CCCC=NO
inactive: [2] | [3] | [4] | [5] | [6]

C=CC(=O)OCC(CC)CCCC (centres undefined)
inactive: [1]

O=P(O)(Oc1ccccc1)Oc1ccccc1
inactive: [2] | [3] | [4] | [5] | [6] | [1]

O=CNC(N1CCN(C(NC=O)C(Cl)(Cl)Cl)CC1)C(Cl)(Cl)Cl (centres undefined)
inactive: [2] | [3] | [4] | [5] | [6]

CC(C)CCCCCCCOP(=O)(Oc1ccccc1)Oc1ccccc1
not listed: [1] | [2] | [3] | [4] | [5] | [6]
inactive: all other assays above

Cc1cc(C)c(C2=C(OC(=O)CC(C)(C)C)C3(CCCC3)OC2=O)c(C)c1
inactive: [2] | [3] | [4] | [5] | [6]

CCCCCCCCCCCCCCCC[N+](C)(C)C
active: [1] 16.3 µM

CNC(=N[N+](=O)[O-])NCC1CCOC1 (centres undefined)
not listed: [1] | [2] | [3] | [4] | [5] | [6] | [20]
inactive: all other assays above

CC1CCCC1.[C-]#[O+].[C-]#[O+].[C-]#[O+].[Mn]
active: [20] 50 µM
not listed: [1] | [2] | [3] | [4] | [5] | [6]
inactive: all other assays above

Cc1ccc(OP(=O)(Oc2ccc(C)cc2)Oc2ccc(C)cc2)cc1 (tested in a mixture with another compound)
not listed: [1] | [2] | [3] | [4] | [5] | [6]
inactive: all other assays above

CC1(C)[C@H](C(=O)O[C@H](C#N)c2cccc(Oc3ccccc3)c2)[C@@H]1C=C(Br)Br
active: [7] 3.1 µM | [8] 8.89 µM | [9] 3.86 µM | [10] 5.29 µM | [12] 0.853 µM | [13] 7.55 µM | [14] 6.4 µM | [15] 3.82 µM | [16] 3.96 µM | [17] 1.8 µM | [18] 0.641 µM | [19] 2.04 µM
inactive: [11] | [20]

O=C1C=CC(=O)C=C1
active: [20] 50 µM
